# Measured values reported in PubChem BioAssay (EPA / NIEHS).
# Active and inactive are the calls of the source. Rule for the calls: active = hit-call score of the fitted dose curve at least 0.9, where 1 is the maximum; inactive = score below 0.9.
# Assay: CEETOX_H295R_CORTIC: CeeTox H295R High-throughput Steroidogenesis Assay for Corticosterone (CORTIC) (AID 2283437);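 note: corticosterone secreted into medium quantified by mass spectrometry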
# Conditions: actives raise or lower the signal
# Procedure: CEETOX_H295R is a cell-based, multiplexed-readout assay that uses H295R, a human adrenal gland cell line, with measurements taken at 48 hours after chemical dosing in a 96-well plate.CEETOX_H295R_CORTIC is one of 23 assay component(s) measured or calculated from the CEETOX_H295R assay. It is designed to make measurements of hormone induction, a form of inducible reporter, as detected with absorbance signals by HPLC-MS-MS technology.Data from the assay component CEETOX_H295R_CORTIC was analyzed into 1 assay endpoint. This assay endpoint, CEETOX_H295R_CORTIC, was analyzed with bidirectional fitting relative to DMSO as the negative control and baseline of activity. Using a type of inducible reporter, gain or loss-of-signal activity using HPLC-MS-MS was used to understand synthesis of Corticosterone in H295R cell line at 48hr of chemical exposure. To generalize the intended target to other relatable targets, this assay endpoint is annotated to the steroid hormone intended target family, where the subfamily is glucocorticoids.
# Cell culture and media preparation procedures were conducted in accordance with OECD Test No. 456 guidelines, with minor modifications. H295R cells (ATCC CRL-2128) were expanded for 5 passages and frozen in batches in liquid nitrogen. Prior to the steroidogenesis assay, H295R cells were thawed and passed at least 4 times. The maximum passage was 10. Cells were maintained in a 1:1 mixture of DMEM/F12 supplemented with 5ml/L ITS+ Premix (BD Bioscience) and 12.5 ml/L Nu-Serum (BD Bioscience). After seeding cells into 96-well plates at 50-60% confluency, cells were allowed to adhere overnight. Prior to chemical testing, culture medium was replaced with 175 uL medium containing 10 uM forskolin to stimulate steroidogenesis for 48 hours. Following prestimulation, forskolin medium was replaced with medium containing test chemical solubilized in DMSO (ensuring a final concentration of 0.1% DMSO). Test chemicals were incubated for 48 hours, then the medium was removed and split into 2 vials containing approximately 75uL each, and stored at -80 C prior to hormone analysis. For steroid quantification, media samples were shipped to OpAns, LLC (Durham, NC) on dry ice, and samples were thawed to room temperature prior to liquid-liquid extraction. Steroid hormones were extracted from media samples using methyl tertbutyl ether (MTBE). An extra derivatization with dansyl chloride was included for estrogen (estrone and estradiol) detection only. Steroid hormones were separated by HPLC, eluted using a reverse phase C18 gradient with electrospray positive ionization, followed by quantification by tandem mass spectrometry (MS/MS). Data were acquired on a MassHunter Workstation Acquisition version B03.01 (Agilent Technologies, Inc.) and processed using MassHunter Quantitative Analysis for QQQ. Accuracy was determined for each hormone analyte from 3 standards to determine upper and lower limits of quantification (ULOQ and LLOQ, respectively) using a 7-point standard curve. Precision and accuracy of the extraction and quantification methods were calculated as the percent relative standard deviation (%RSD) of the spiked standards and percent spiked standard recovered, respectively. […] Test medium was removed following chemical exposure, and cell viability was evaluated in the same wells by MTT. MTT procedures were as follows: after removal of test medium, 500 uL of 0.5 mg/ml of 3-[4,5-dimethylthiazol-2-y]2,5-diphenyltetrazoliumbromide solution was added to the cells. Following a 4-hour incubation at 37 C and 5% CO2 to allow formazan-crystal formation, the MTT solution was removed and blue formazan salt crystals were solubilized using 500uL anhydrous isopropanol with shaking for 20 minutes. Absorbance was read at 570 and 650nm using a Packard Fusion microplate reader. Background correction of absorbance units was used to determine percent change relative to controls. […]
SMILES,outcome,AC50
COc1cccc(O)c1,inactive,–
CC(C)CCOCCC(C)C,inactive,–
Cc1cccc2c1ccc1ccccc12,inactive,–
COc1cc([N+](=O)[O-])ccc1N,inactive,–
CC(C)(C)c1ccc(O)c(O)c1,inactive,–
C[C@]12CC[C@@H]3c4ccc(O)cc4CC[C@H]3[C@@H]1C[C@@H](O)[C@@H]2O,inactive,–
CCCCCc1ccc(O)cc1,–,21900 nM (active)
CC(C)(c1ccc(Oc2ccc(N)cc2)cc1)c1ccc(Oc2ccc(N)cc2)cc1,–,229 nM (active)
CCCCCC(C)OC(=O)COc1ccc(Cl)c2cccnc12 (centres undefined),inactive,–
Oc1cc2ccccc2cc1O,inactive,–
Clc1ccc(Nc2nnc(Cc3ccncc3)c3ccccc23)cc1,–,2380 nM (active)
c1cc[nH]c1,inactive,–
O=C(NCc1ncc(C(F)(F)F)cc1Cl)c1c(Cl)cccc1Cl,inactive,–
O=C(CCCN1CCC(O)(c2ccc(Cl)cc2)CC1)c1ccc(F)cc1,inactive,–
